According to the supplement of paper PMC11417369:
Over roughly 25,000 sequences, “ln(normalized median fluorescence intensity)” has its median near 9.3; the highest 2% begin near 10. For the sample, the highest values were picked, then their nearest neighbours and some sequences at random.

tested on: PF3D7_0420300 AP2 domain 1 (GST-tagged); assay: gcPBM binding intensity (ln(normalized median fluorescence intensity)); higher = stronger DNA binding
Method in brief: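 GST-fused DNA-binding domains of P. falciparum, expressed in E. coli, were applied at about 25 μg on average for 1 h to an Agilent 4 × 180k array of primer-extended double-stranded 36-bp intergenic genomic probes and negative controls. Binding intensity is the highest Masliner-normalised natural-log median intensity across replicate spots of either probe orientation, measured with Alexa488 anti-GST antibody and a 488 nm scan.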

Row | Sequence | gcPBM binding intensity (ln)
1 | GGTGGTAAAAAACCTGCATGTCGAAATATTAAATAC [TGCATGCA_site33] | 9.25
2 | TTTTTTATATATGTGTGTGTGTGTGTGTCAAGTTTA [GTGCAC_negctrl_site460] | 10.3
3 | TGTGTAAGATCTTGGATGATGATAAGAATCTACTAG [CACACA_negctrl_site1167] | 9.11
4 | GGAACTTATTTTTATACACACATATGTGCATATTAT [CACACA_site629] | 9.68
5 | ACCTATTTCAAACACACACACACACTAGCAAACATA [CACACA_site4695] | 10.3
6 | AATTAACAAAGACACACACACACACGCACAAAAAAA [CACACA_site6388] | 10.2
7 | ATTATTAAGTTTCACAAGAACATTGTTAACAATTTT [CACACA_negctrl_site1128] | 9
8 | TTGATTTCATTTTAAGTGCATAACTAATATTATATA [GTGCAC_site9713] | 9.14
9 | AATGAAAATAAATTAACACACAATTTTAATATTGTT [CACACA_site1306] | 9.32
10 | TATAACTTTTTTATTACACACCTATGTAATATTATA [CACACA_site944] | 9.37
11 | CTTCAATTAAAATTCACACATATAAATTAAAATATT [CACACA_site6129] | 9.06
12 | TACTTACCAAAATACACACACACACCCAATATATAA [CACACA_site1871] | 10.1
13 | TACAACCTTTAGACAAGTACAAGAATTATATGTGGC [XGTACX_site4581] | 9.4
14 | ATTTAATACAAATACACACACAAATAAATACAGATA [CACACA_site5956] | 10.2
15 | ATATAACAGAAACACACACACATATATATATATTAT [CACACA_site4140] | 10.2
16 | AAAATTATTTAGTAAGTGCAAAAAAAAAAAAAAAAA | 8.78
17 | TGATATTTTTCCATAGTGCAAAATATAGTAATGTAT | 9.11
18 | AAAAATAAAGGATATACACACTAATTATATATATAT [CACACA_site5550] | 9.51
19 | TAATAATACCCAAGCACACACACACCCATATATATA [CACACA_site4831] | 10
20 | GATATATAAATAAATACACACATAAAATAGAAATAT [CACACA_site6881] | 9.93
21 | GTTATAGAAGCATTCACACACACACCCACATACACA [CACACA_site1465] | 10.1
22 | TATACATACAGACCCACACACAAAAAAAAAAAAAAA [CACACA_site6536] | 9.38
23 | AAAAAAAGAAAAAAAACACACACAAATATAAATAAA [CACACA_site8309] | 10

Row | Sequence | gcPBM binding intensity (ln)
24 | TGTTTCTTATTTTTTTCACACACTAAACATTTCAAA [CACACA_site2218] | 9.62
25 | CGTGAATATATGATATGTACTTATAAAAATTTGTGC [XGTACX_site5480] | 9.26
26 | TATATACACCCACATACACACAAATAAAAAAACACC [CACACA_site3414] | 9.98
27 | TGTATTAATAAAAATACACACATCATATTATAGAAA [CACACA_site7629] | 9.49
28 | AATGTACACGCACCCACACACAAACAAATATAAATA [CACACA_site7319] | 9.81
29 | AAGTAAAAAAATAGCACACACACAAAAACACCCACA [CACACA_site1291] | 10
30 | TTTCTATTTCCTTCACATCTTTTCATCTTTTTTTTT [CACACA_negctrl_site1110] | 9.71
31 | CCATAAAACTATAATACACACATATAGATTAACATA [CACACA_site7849] | 9.7
32 | TATATATATATTTTAACACACACATATATATATTTA [CACACA_site8892] | 9.63
33 | AACATAAAAATTGAAGCACACACACTAATGAAATAC [CACACA_site8287] | 10.2
34 | TCTCATAGGAAACACACACACACACCCACATATATA [CACACA_site1738] | 10.2
35 | ATTAAATACATTAACACACACACAAATAAATACATA [CACACA_site5583] | 10.3
36 | AAAAAGGGTATTATTACACACACGTAAATATTAATA [CACACA_site101] | 9.61
37 | ATTTGGCATAAACACACACACACACCCACCCACATA [CACACA_site8096] | 10.4
38 | TATATAAATATACACCCACACACATATATATATATA [CACACA_site9247] | 9.63
39 | TATGCAAGGAACCACACACACACACGGAAATGTATA [CACACA_site6490] | 10.2
40 | TATATATGTATCATTACACACATGTATACTTATTTG [CACACA_site4138] | 9.71
41 | AAAAAAAAAAAAAACACACACACACGCAGATATATA [CACACA_site6672] | 10.1
42 | CATGCAAAAAATTCCACACACACACCCACATATAAA [CACACA_site1229] | 9.92
43 | GAAGGAAATAATAGTAGTACAAATGGTAAGAAATAT [XGTACX_site5845] | 9.7
44 | AGAAAGAAAGAATACACACACACATATATATATATC [CACACA_site3744] | 10.4
45 | CGCTTTATTTATATATGTACATATATATATATATAC [XGTACX_site5012] | 9.33
46 | TTGTGTTTTATTATTTTATTATTACTATTATAATGT [GTGCAC_negctrl_site484] | 9.62

Row | Sequence | gcPBM binding intensity (ln)
47 | AAAAAAAAAAAGTACACACATACATATAAATATATA [CACACA_site1809] | 9.46
48 | TTTTTTTCACAAAATACACACAATATATTTTATATC [CACACA_site1138] | 9.25
49 | AGAAAAAAAAAACACACACACACACCCTCAATATAA [CACACA_site39] | 10.1
50 | GGTCTTTTCAACACACGTACATAAAAATATTATACA [XGTACX_site5360] | 9.47
51 | ACATATACAAAACACACACACAACGTTTTAATAAAT [CACACA_site1979] | 10.1
52 | AATATAAAAAATAATACACACACATGGCGACAAAAT [CACACA_site8765] | 10.2
53 | ATTTATGTTATATATACACACACAAAAGAAAAAAAA [CACACA_site8977] | 9.82
54 | AAAAAATATATATATATATATATGTAATATTTTTTT [XGTACX_negctrl_site439] | 9.07
55 | TAATAAAAGATATATACACACAAATAAATAAATAAA [CACACA_site7818] | 9.72
56 | CACAGACACGGACACACACACATATATAATATATAT [CACACA_site4495] | 9.98
57 | CACGCATACAGACACACACACACACGGATATAAATA [CACACA_site6445] | 10.3
58 | TATACATATATATACACACACACATATATATATATA [CACACA_site1299] | 9.95
59 | TGTTTAACATTTATATGTACATATATTCACATATTA [XGTACX_site342] | 9.29
60 | AAAAGAAAAAGAAAAACACACATAAATATAAATATA [CACACA_site1879] | 9.59
61 | TATTTTATACATATTTTACACACTAATATATACATA [CACACA_site7998] | 9.42
62 | AATGTGTAGACACGCACACACAAAAAAATATTTATA [CACACA_site7384] | 9.6
63 | TACCTATAAAAGTACACACACACACGGATATAAATA [CACACA_site6569] | 10.3
64 | ACATATACAAGACACACACACAACGTTTTAATAAAT [CACACA_site7017] | 10.2
65 | CCTCATATTATAGACACACACAAAAAAAATAAAAAA [CACACA_site180] | 9.74
66 | ACTTATTTATTTTTAGTGCATTTAGTTTTATTTTAT | 9.63
67 | GTTCATAAATTAAACACACACACACGGCTGGATACC [CACACA_site7545] | 10.1
68 | AAAAAAAAAAGACACACACACACACGCATATACATA [CACACA_site7289] | 10.2
69 | CATATCATTGATTATAGTACACATACCATTTTTTAT [XGTACX_site6572] | 9.45

Row | Sequence | gcPBM binding intensity (ln)
70 | TAATTATGCAGACACACACACACACGCAACTAAAAA [CACACA_site7253] | 10.1
71 | ATATATGGGGCGCAGGAAAAGAGTTTTGGAAATAAA [CACACA_negctrl_site1265] | 9.2
72 | TTTTAAATAAAAAAATTAAATTAAAATATATAAAAA [XGTACX_negctrl_site490] | 8.82
73 | AAATGTACAGGACGCACACACATATTTATATTTATA [CACACA_site7689] | 9.67
74 | TATATATATATATGTACACACACACCGATAAATAAA [CACACA_site8041] | 9.99
75 | TTTACATATTTATATACACACTTTTGCGTGCGTGGT [CACACA_site6647] | 9.21
76 | TCAAAAATAAAGATCACACATATATATATATATATA [CACACA_site4381] | 9.2
77 | AAAAAAAAAAAACACACACACATATATATATATATA [CACACA_site732] | 9.75
78 | AAAGAAAAAAAAAAAACACACAAAAAAAATCAAAAT [CACACA_site2871] | 9.94
79 | TATTAATACAGACACACACACACACCCAATAAAATA [CACACA_site243] | 10.1
80 | AAAAAAAACGGACACACACACATAAATATATATAAA [CACACA_site4260] | 10.3
81 | ATTATAAACCATAATTAACACACAAAATAAGTTACA [CACACA_site9057] | 9.75
82 | CAAATACACGGACACACACACACAAAAAAAAAAAAA [CACACA_site6385] | 10.1
83 | TTTTTATTTTTTTACAGTACATAAAATAAATAAATA [XGTACX_site6596] | 8.84
84 | CACAGACACGGACACACACACACACCCACATATATA [CACACA_site4355] | 10.3
85 | AAAGGGGAGATATGAACACACAAAAAAAAAATATAT [CACACA_site7378] | 9.58
86 | ATAATATAAACATACACACACACATATATATATATA [CACACA_site5591] | 10
87 | AATGGCAAAATAGGCACACACACATATACATATATA [CACACA_site1058] | 10.1
88 | TTATTACGAACTCTGCAACATATATAAATAAATAAA [CACACA_negctrl_site44] | 8.86
89 | AAAACAAACAGACACACACACATATTTATATTTATA [CACACA_site7681] | 10.1
